# Data from publication PMC7862700, “An all-to-all approach to the identification of sequence-specific readers for epigenetic DNA modifications on cytosine”.
# Assays:
# Test in all cases: DAPPL (digital affinity profiling via proximity ligation, sequencing); 10 mM Tris-HCl pH 7.5, 50 mM NaCl, 1 mM DTT, 4% glycerol, room temperature, 30 min; GST-TFs on glutathione beads, 16-mer random dsDNA library, 0.1% formaldehyde crosslink after washing; high values mean tight binding
# [1] = target: T1, FLI1 (Homo sapiens, UniProt Q01543 1-452); conditions: protein: recombinant; tags: N-terminal GST; dsDNA, one strand shown
# T1 sequence: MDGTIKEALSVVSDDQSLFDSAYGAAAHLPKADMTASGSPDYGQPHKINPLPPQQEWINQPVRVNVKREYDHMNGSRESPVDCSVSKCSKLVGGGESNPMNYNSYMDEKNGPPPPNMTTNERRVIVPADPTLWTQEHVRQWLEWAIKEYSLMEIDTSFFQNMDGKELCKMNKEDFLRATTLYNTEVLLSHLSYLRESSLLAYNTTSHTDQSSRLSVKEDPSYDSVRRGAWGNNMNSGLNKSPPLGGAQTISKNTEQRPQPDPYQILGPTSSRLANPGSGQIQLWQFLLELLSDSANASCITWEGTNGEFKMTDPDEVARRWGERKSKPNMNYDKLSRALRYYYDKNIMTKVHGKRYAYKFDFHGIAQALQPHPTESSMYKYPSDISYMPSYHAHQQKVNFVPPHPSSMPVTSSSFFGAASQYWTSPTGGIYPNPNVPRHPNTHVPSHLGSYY
# Method in brief: (§1)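 Sequencing on an Illumina NextSeq500 followed washing, crosslinking with 0.1% formaldehyde, proximity ligation (BsaI/T4 ligase, 1 h, 37 °C) and PCR amplification of pools that had been incubated for 30 min at room temperature with 200 nmole of a random double-stranded 16-mer DNA library in Tris/NaCl/DTT/glycerol buffer. Each pool held DNA-barcoded human transcription factors, expressed in yeast as GST fusions and captured on glutathione beads, plus a tag-only sample. Binding signal is a hexamer's read frequency for a factor divided by its frequency in the tag-only sample.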
# [2] = target: T2, ELK1 (Homo sapiens, UniProt P19419 1-428); conditions: protein: recombinant; tags: N-terminal GST; dsDNA, one strand shown
# T2 sequence: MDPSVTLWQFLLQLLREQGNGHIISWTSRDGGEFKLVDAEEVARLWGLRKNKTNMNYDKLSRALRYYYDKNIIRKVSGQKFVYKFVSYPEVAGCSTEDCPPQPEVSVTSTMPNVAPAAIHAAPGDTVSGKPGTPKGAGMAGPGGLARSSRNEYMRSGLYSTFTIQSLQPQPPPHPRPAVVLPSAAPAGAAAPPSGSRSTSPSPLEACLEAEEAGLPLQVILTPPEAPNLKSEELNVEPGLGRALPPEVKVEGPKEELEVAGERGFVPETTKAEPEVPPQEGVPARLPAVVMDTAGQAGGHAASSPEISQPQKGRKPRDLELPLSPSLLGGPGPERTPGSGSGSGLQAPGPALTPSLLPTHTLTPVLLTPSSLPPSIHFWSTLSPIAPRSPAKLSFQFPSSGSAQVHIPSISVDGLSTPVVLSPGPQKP
# Method in brief: as §1
# [3] = target: T3, GABPA (Homo sapiens, UniProt Q06546 1-454); conditions: protein: recombinant; tags: N-terminal GST; dsDNA, one strand shown
# T3 sequence: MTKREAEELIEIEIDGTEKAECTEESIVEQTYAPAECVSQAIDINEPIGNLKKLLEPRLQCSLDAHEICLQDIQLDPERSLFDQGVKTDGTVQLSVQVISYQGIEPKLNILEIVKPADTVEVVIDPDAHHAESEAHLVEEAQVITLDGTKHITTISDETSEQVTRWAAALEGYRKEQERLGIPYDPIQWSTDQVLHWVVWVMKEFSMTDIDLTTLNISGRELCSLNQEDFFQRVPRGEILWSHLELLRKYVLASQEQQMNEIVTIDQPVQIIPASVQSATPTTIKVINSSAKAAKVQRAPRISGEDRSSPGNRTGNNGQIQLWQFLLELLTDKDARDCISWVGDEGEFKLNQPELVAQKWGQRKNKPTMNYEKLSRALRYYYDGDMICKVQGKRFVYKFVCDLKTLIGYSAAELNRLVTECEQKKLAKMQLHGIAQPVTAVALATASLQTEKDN
# Method in brief: as §1
# [4] = target: T4, ERG (Homo sapiens, UniProt P11308 1-479); conditions: protein: recombinant; tags: N-terminal GST; dsDNA, one strand shown
# T4 sequence: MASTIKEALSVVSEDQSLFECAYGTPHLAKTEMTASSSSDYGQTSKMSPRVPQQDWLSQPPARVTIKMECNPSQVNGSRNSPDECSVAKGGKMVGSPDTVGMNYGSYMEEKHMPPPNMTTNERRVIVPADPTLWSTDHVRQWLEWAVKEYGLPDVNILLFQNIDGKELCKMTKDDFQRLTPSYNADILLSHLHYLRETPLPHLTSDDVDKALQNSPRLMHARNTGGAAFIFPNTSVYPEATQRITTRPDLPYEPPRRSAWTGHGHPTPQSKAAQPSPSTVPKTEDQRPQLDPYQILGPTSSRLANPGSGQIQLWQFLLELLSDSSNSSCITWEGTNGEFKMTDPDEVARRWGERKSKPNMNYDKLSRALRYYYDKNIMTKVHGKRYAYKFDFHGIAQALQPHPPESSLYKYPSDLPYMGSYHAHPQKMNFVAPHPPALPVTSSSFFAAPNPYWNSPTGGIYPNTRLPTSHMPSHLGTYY
# Method in brief: as §1
# [5] = target: ELF1 (Homo sapiens, UniProt P32519 1-619); conditions: protein: recombinant; tags: N-terminal GST; dsDNA, one strand shown
# Chain of ELF1 (P32519 whole entry): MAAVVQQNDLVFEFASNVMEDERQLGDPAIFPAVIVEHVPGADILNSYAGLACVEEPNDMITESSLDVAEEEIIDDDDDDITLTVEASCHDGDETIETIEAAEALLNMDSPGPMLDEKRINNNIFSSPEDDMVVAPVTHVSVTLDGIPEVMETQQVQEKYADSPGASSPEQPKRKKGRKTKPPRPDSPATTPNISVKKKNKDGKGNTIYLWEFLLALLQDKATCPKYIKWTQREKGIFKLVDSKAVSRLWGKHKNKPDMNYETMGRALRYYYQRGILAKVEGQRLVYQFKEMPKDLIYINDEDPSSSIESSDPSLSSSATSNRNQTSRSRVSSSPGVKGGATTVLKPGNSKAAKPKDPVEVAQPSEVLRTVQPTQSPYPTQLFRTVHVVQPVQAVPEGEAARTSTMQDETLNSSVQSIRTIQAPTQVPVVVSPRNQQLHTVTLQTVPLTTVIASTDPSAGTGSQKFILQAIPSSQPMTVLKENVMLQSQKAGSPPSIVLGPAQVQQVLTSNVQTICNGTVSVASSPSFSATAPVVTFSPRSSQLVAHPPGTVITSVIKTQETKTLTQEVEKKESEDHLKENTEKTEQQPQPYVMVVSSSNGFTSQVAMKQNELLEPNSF
# Method in brief: as §1
# [6] = target: T5, EHF (Homo sapiens, UniProt Q9NZC4 1-300); conditions: protein: recombinant; tags: N-terminal GST; dsDNA, one strand shown
# T5 sequence: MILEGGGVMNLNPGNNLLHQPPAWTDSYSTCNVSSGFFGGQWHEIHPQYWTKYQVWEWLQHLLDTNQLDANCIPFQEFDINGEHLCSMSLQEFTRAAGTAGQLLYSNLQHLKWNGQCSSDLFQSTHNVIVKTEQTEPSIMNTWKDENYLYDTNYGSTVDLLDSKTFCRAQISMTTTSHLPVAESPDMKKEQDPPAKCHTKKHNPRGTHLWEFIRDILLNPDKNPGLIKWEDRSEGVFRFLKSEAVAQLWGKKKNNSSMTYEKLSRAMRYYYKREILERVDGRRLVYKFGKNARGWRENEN
# Method in brief: as §1
# [7] = target: SPI1 (Homo sapiens, UniProt P17947 1-270); conditions: protein: recombinant; tags: N-terminal GST; dsDNA, one strand shown
# Method in brief: as §1
# [8] = target: SPIB (Homo sapiens, UniProt Q01892 1-262); conditions: protein: recombinant; tags: N-terminal GST; dsDNA, one strand shown
# Chain of SPIB (Q01892 whole entry): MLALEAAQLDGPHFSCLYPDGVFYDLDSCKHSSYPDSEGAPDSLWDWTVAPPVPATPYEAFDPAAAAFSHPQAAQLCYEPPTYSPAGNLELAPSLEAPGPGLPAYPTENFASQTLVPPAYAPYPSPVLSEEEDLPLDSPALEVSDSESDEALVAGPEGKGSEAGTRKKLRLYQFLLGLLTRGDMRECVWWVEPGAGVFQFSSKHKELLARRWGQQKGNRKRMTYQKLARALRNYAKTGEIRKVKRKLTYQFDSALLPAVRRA
# Method in brief: as §1
# [9] = target: T6, ELK3 (Homo sapiens, UniProt P41970 1-407); conditions: protein: recombinant; tags: N-terminal GST; dsDNA, one strand shown
# T6 sequence: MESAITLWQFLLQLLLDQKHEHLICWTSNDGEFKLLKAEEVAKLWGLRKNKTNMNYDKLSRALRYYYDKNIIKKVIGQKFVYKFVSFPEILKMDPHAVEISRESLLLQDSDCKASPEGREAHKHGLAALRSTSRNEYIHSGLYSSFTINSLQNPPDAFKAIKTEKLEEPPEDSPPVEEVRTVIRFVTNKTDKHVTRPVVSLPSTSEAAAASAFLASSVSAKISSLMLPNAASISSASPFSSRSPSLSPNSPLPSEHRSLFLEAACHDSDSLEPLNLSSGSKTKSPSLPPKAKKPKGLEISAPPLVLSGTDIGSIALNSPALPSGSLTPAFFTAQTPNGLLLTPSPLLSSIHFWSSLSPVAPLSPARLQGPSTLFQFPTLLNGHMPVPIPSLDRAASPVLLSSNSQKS
# Method in brief: as §1
# [10] = target: T7, FEV (Homo sapiens, UniProt Q99581 1-238); conditions: protein: recombinant; tags: N-terminal GST; dsDNA, one strand shown
# T7 sequence: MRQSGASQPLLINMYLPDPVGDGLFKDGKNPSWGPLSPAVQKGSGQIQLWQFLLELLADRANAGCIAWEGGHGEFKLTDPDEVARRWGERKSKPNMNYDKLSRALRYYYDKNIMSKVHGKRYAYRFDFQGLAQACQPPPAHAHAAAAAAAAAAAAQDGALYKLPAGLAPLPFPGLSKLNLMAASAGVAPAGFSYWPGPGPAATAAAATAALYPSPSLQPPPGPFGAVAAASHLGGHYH
# Method in brief: as §1
# [11] = target: ETV5 (Homo sapiens, UniProt P41161 1-510); conditions: protein: recombinant; tags: N-terminal GST; dsDNA, one strand shown
# Chain of ETV5 (P41161 whole entry): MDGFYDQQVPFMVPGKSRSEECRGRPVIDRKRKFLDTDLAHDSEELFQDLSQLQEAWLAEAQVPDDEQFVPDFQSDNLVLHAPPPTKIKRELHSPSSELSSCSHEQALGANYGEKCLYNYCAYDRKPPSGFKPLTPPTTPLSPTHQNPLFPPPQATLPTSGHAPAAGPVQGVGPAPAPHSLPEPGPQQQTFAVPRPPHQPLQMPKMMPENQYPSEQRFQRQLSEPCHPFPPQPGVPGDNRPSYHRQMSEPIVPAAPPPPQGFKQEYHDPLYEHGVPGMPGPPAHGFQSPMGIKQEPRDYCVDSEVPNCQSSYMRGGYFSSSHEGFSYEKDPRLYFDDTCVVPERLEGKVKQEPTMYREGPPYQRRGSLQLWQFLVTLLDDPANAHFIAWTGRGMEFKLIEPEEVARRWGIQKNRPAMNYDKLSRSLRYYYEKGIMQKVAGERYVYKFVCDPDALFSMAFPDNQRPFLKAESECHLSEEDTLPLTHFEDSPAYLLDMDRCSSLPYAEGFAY
# Method in brief: as §1
# [12] = target: HSF1 (Homo sapiens, UniProt Q00613 1-529); conditions: protein: recombinant; tags: N-terminal GST; chain copies: 3; dsDNA, one strand shown
# Chain of HSF1 (Q00613 whole entry): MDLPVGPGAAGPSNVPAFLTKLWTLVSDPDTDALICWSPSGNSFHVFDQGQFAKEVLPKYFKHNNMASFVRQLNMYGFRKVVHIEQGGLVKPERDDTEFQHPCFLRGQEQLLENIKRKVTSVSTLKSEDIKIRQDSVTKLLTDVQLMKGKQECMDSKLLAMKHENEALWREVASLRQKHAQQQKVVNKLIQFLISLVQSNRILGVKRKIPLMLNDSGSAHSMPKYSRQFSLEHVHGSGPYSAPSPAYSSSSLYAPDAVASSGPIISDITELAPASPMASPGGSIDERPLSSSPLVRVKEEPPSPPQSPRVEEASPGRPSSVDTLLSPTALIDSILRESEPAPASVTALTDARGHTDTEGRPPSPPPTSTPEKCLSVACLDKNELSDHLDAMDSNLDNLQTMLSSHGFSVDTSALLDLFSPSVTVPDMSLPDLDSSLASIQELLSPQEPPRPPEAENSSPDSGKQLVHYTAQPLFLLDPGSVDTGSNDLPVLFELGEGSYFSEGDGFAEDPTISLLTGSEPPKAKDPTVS
# Method in brief: as §1
# [13] = target: T8, SPIC (Homo sapiens, UniProt Q8N5J4 1-248); conditions: protein: recombinant; tags: N-terminal GST; dsDNA, one strand shown
# T8 sequence: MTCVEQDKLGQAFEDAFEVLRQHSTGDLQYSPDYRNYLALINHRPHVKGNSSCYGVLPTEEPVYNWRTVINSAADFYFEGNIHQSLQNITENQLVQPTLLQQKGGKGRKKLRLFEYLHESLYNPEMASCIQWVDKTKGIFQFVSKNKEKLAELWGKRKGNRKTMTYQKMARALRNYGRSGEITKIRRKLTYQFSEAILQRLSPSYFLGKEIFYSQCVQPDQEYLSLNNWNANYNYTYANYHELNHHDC
# Method in brief: as §1
# [14] = target: ELF4 (Homo sapiens, UniProt Q99607 1-663); conditions: protein: recombinant; tags: N-terminal GST; dsDNA, one strand shown
# Chain of ELF4 (Q99607 whole entry): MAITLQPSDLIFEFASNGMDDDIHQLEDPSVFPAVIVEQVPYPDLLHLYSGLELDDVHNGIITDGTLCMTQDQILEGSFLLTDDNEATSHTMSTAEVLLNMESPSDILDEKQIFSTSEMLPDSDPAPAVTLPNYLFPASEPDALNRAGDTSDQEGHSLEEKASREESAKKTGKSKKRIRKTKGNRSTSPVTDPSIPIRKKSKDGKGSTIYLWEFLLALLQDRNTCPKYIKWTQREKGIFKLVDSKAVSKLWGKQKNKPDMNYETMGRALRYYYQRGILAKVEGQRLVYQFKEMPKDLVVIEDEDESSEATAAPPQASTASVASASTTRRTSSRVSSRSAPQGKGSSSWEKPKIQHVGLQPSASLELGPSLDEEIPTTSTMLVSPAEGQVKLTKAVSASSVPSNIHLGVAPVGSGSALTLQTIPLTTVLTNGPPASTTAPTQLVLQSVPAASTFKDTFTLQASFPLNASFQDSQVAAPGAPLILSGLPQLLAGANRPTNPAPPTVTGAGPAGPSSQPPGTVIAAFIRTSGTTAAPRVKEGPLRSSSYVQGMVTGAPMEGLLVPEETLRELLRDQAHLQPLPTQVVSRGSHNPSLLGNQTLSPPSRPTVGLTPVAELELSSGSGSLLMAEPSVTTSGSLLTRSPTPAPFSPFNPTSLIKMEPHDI
# Method in brief: as §1
# [15] = target: T9, ELK4 (Homo sapiens, UniProt P28324-2 1-405); conditions: protein: recombinant; tags: N-terminal GST; dsDNA, one strand shown
# T9 sequence: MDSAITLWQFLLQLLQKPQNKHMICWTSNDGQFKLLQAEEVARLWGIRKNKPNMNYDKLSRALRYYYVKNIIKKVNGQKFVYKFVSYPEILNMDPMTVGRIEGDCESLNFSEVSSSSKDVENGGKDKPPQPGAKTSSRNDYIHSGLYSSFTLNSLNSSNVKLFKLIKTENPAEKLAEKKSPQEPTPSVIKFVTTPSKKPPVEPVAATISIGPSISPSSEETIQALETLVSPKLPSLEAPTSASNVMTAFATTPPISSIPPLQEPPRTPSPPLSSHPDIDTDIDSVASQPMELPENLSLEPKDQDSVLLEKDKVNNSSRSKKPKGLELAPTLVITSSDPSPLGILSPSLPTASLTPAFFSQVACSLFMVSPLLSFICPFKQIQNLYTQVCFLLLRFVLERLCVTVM
# Method in brief: as §1
# [16] = target: T10, ETV2 (Homo sapiens, UniProt O00321 1-342); conditions: protein: recombinant; tags: N-terminal GST; dsDNA, one strand shown
# T10 sequence: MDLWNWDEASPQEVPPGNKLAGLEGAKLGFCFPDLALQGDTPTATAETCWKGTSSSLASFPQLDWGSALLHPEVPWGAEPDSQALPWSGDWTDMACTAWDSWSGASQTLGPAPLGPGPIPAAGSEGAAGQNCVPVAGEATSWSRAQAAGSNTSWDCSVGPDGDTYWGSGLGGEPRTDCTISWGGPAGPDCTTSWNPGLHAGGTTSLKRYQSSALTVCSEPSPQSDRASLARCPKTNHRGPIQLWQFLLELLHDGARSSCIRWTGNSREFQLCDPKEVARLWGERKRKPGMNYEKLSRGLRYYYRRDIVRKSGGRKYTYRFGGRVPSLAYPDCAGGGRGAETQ
# Method in brief: as §1
# [17] = target: T11, ELF3 (Homo sapiens, UniProt P78545 1-371); conditions: protein: recombinant; tags: N-terminal GST; dsDNA, one strand shown
# T11 sequence: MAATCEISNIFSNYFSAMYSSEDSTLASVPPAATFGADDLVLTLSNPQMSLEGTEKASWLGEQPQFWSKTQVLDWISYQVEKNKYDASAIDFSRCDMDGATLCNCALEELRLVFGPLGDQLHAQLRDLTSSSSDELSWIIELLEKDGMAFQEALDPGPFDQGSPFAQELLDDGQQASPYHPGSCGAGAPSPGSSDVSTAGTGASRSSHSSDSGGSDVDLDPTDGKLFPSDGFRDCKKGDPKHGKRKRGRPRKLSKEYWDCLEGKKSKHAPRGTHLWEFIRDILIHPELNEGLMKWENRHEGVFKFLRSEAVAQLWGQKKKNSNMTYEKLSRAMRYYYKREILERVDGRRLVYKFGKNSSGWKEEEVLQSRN
# Method in brief: as §1
# [18] = target: CRX (Homo sapiens, UniProt O43186 1-299); conditions: protein: recombinant; tags: N-terminal GST; dsDNA, one strand shown
# Chain of CRX (O43186 whole entry): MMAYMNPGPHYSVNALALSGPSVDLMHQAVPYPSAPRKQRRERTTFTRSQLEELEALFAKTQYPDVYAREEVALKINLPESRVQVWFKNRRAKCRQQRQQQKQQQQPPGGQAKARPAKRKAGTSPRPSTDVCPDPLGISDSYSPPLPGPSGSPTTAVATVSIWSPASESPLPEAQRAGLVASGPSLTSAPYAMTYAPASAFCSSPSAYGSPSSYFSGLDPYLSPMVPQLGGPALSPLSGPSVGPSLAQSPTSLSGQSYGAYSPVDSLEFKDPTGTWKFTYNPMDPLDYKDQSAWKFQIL
# Method in brief: as §1
# [19] = target: ETV1 (Homo sapiens, UniProt P50549 1-477); conditions: protein: recombinant; tags: N-terminal GST; dsDNA, one strand shown
# Chain of ETV1 (P50549 whole entry): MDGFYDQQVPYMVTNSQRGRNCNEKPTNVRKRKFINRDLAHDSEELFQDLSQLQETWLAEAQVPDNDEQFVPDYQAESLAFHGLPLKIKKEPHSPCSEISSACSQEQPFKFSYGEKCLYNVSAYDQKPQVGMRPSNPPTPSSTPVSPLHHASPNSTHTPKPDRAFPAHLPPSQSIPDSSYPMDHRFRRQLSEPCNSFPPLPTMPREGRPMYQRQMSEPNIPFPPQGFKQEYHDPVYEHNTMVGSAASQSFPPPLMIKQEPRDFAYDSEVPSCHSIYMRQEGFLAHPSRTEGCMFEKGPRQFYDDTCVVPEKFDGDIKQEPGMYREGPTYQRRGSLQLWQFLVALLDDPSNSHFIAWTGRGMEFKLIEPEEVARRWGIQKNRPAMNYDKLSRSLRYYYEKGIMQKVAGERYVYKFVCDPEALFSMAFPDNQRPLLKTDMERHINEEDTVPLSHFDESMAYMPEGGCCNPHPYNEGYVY
# Method in brief: as §1
sequence,measurement,setting,value
ACCTTT,binding signal,[1],"1.52 fold enrichment (6-mer frequency, TF over GST control)"
same,binding signal,[2],"1.33 fold enrichment (6-mer frequency, TF over GST control)"
same,binding signal,[3],"1.47 fold enrichment (6-mer frequency, TF over GST control)"
same,binding signal,[4],"1.38 fold enrichment (6-mer frequency, TF over GST control)"
same,binding signal,[5],"1.47 fold enrichment (6-mer frequency, TF over GST control)"
same,binding signal,[6],"1.38 fold enrichment (6-mer frequency, TF over GST control)"
same,binding signal,[7],"1.49 fold enrichment (6-mer frequency, TF over GST control)"
same,binding signal,[8],"1.45 fold enrichment (6-mer frequency, TF over GST control)"
same,binding signal,[9],"1.35 fold enrichment (6-mer frequency, TF over GST control)"
same,binding signal,[10],"1.45 fold enrichment (6-mer frequency, TF over GST control)"
same,binding signal,[11],"1.36 fold enrichment (6-mer frequency, TF over GST control)"
same,binding signal,[12],"1.36 fold enrichment (6-mer frequency, TF over GST control)"
same,binding signal,[13],"1.58 fold enrichment (6-mer frequency, TF over GST control)"
same,binding signal,[14],"1.42 fold enrichment (6-mer frequency, TF over GST control)"
same,binding signal,[15],"1.49 fold enrichment (6-mer frequency, TF over GST control)"
same,binding signal,[16],"1.31 fold enrichment (6-mer frequency, TF over GST control)"
same,binding signal,[17],"1.32 fold enrichment (6-mer frequency, TF over GST control)"
same,binding signal,[18],"1.3 fold enrichment (6-mer frequency, TF over GST control)"
same,binding signal,[19],"1.43 fold enrichment (6-mer frequency, TF over GST control)"
